Drawing on PubChem BioAssay (NCATS), this text covers Potency for 13 compounds.

Each structure is given as a SMILES string. Results filed as inconclusive are left out. Activity calls are given as the source filed them. The call rests on the fitted dose curve; in most records, active means well fitted inhibition curve with a large enough effect; inconclusive means small, poorly fitted or top-dose-only effect; inactive means flat fitted curve, though single readings scatter.
Potency means the concentration at half of the fitted maximal effect.

The first assay is described as follows: Drug repurposing screens with cells derived from glioblastoma tumor samples (AID 1345199). Further: nearly all actives have a fitted effect of over 40% in size. The note with it: GBM patient neurospheres viability, ATP luminescence, 48 h; tumour line A. Summed up: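 Four patient lines of CD133+ GBM neurospheres were screened at several concentrations; hits were retested in those lines plus three slower-growing GBM lines, using 48-hour treatment and ATP-based viability.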
In the case of `Cc1ccc(-c2cc(C(F)(F)F)nn2-c2ccc(S(N)(=O)=O)cc2)cc1`, the Potency is 8.91 µM (active).
The same measure, in the same setting: with `CC(COc1ccccc1)N(CCCl)Cc1ccccc1` (stereo unspecified) the figure was 20 µM (active); with `O=C(CCCN1CCC(O)(c2ccc(Cl)cc2)CC1)c1ccc(F)cc1`, 11.2 µM (active); with `Clc1ccccc1C(c1ccccc1)(c1ccccc1)n1ccnc1`, 11.2 µM (active).
Regarding `O=C(c1ccc(F)cc1)C1CCN(CCn2c(=O)[nH]c3ccccc3c2=O)CC1`, the Potency is 3.98 µM (active).
`Clc1ccc2c(c1)C(N1CCNCC1)=Nc1ccccc1O2`: the Potency was 14.1 µM (active).
The same measure, in the same setting: with `CN1CCN(C2=Nc3cc(Cl)ccc3Nc3ccccc32)CC1` the figure was 11.2 µM (active).
On the same count and under the same terms, with `COc1ccc(CCN(C)CCCC(C#N)(c2ccc(OC)c(OC)c2)C(C)C)cc1OC` (stereo unspecified) the figure was 10 µM (active); with `CN1CCC(=C2c3ccccc3CC(=O)c3sccc32)CC1`, 14.1 µM (active).
Same read-out and setting: with `Clc1ccc(C(c2ccccc2Cl)C(Cl)Cl)cc1` (stereo unspecified) the figure was 22.4 µM (active).
For the compound `CC(CCc1ccc(O)cc1)NCCc1ccc(O)c(O)c1` (stereo unspecified), the Potency was 28.2 µM (active).
Same read-out and setting: with `CC[C@@]1(O)C(=O)OCc2c1cc1n(c2=O)Cc2cc3c(CN(C)C)c(O)ccc3nc2-1` the figure was 0.891 µM (active); with `CNCCCC12CCC(c3ccccc31)c1ccccc12`, 7.94 µM (active).

The same assay, now with this note: GBM patient neurospheres viability, ATP luminescence, 48 h; tumour line B.
In the case of `COc1ccc(CCN(C)CCCC(C#N)(c2ccc(OC)c(OC)c2)C(C)C)cc1OC` (stereo unspecified), the Potency is 35.5 µM (active).
For the compound `CC(CCc1ccc(O)cc1)NCCc1ccc(O)c(O)c1` (stereo unspecified), the Potency is 31.6 µM (active).
For `CNCCCC12CCC(c3ccccc31)c1ccccc12`, the Potency was 17.8 µM (active).

Staying with this assay, now noted: GBM patient neurospheres viability, ATP luminescence, 48 h; tumour line D.
As to `O=C(CCCN1CCC(O)(c2ccc(Cl)cc2)CC1)c1ccc(F)cc1`, the Potency was 15.8 µM (active).
As for `CN1CCN(C2=Nc3cc(Cl)ccc3Nc3ccccc32)CC1`, the Potency is 35.5 µM (active).
On the same count and under the same terms, with `CN1CCC(=C2c3ccccc3CC(=O)c3sccc32)CC1` the figure was 12.6 µM (active); with `CC[C@@]1(O)C(=O)OCc2c1cc1n(c2=O)Cc2cc3c(CN(C)C)c(O)ccc3nc2-1`, 3.55 µM (active).
Still for that read-out and setting: with `CNCCCC12CCC(c3ccccc31)c1ccccc12` the figure was 22.4 µM (active).
